Targets with a hit are over-represented here; the source holds about 7,900 in all. About 0.6% of all pairs of compound and target were hits.
What was measured:
Assay in all cases: log2 fold change, soluble protein after heating vs DMSO (PISA); higher = thermal stabilisation; K562 cells, 10 uM, 30 min; active = over 0.2 and 3.5 SD of the protein, either way, in both replicates (recomputed)
Tubastatin A = compound: CN1CCc2c(c3ccccc3n2Cc2ccc(C(=O)NO)cc2)C1 [Tubastatin A]
Summary of the method: (§1)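 K562 cells at 2×10^6 cells/mL were exposed to 10 μM compound for 30 min, then aliquots were heated for 3 min across 48°C-58°C, pooled, and extracted in PBS containing 0.5% NP-40 at 4°C. The supernatant after 21,000xg for 90 min was taken as soluble protein and measured by TMTpro 16plex LC-MS/MS with channel sums equalised. Thermal stability is reported relative to control samples, with values from duplicates. Fold changes are given on a log2 scale.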

[1] = compound: CNC(=O)C1=CC=CC=C1NC2=NC(=NC=C2Cl)NC3=C(C=C(C=C3)N4CCOCC4)OC
Summary of the method: as §1

[2] = compound: COC1=CC=C(C=C1)CN2C=CC3=C2C=C(C=C3)C(=O)NO
Summary of the method: as §1

idasanutlin = compound: COc1cc(C(=O)O)ccc1NC(=O)[C@@H]1N[C@@H](CC(C)(C)C)[C@](C#N)(c2ccc(Cl)cc2F)[C@H]1c1cccc(Cl)c1F [idasanutlin]
Summary of the method: as §1

alisertib = compound: COc1cc(Nc2ncc3c(n2)-c2ccc(Cl)cc2C(c2c(F)cccc2OC)=NC3)ccc1C(=O)O [alisertib]
Summary of the method: as §1

gefitinib = compound: COc1cc2ncnc(Nc3ccc(F)c(Cl)c3)c2cc1OCCCN1CCOCC1 [gefitinib]
Summary of the method: as §1

[3] = compound: COc1cccc2cc(-c3nc([C@H]4CC[C@H](C(=O)O)CC4)n4ncnc(N)c34)[nH]c12
Summary of the method: as §1

saracatinib = compound: CN1CCN(CCOc2cc(OC3CCOCC3)c3c(Nc4c(Cl)ccc5c4OCO5)ncnc3c2)CC1 [saracatinib]
Summary of the method: as §1

alvocidib = compound: CN1CC[C@H](c2c(O)cc(O)c3c(=O)cc(-c4ccccc4Cl)oc23)[C@H](O)C1 [alvocidib]
Summary of the method: as §1

rucaparib = compound: CNCc1ccc(-c2[nH]c3cc(F)cc4c3c2CCNC4=O)cc1 [rucaparib]
Summary of the method: as §1

[4] = compound: CNc1nc(-c2ccc3c(N)n[nH]c3c2)cc(N2C[C@@H](C(=O)NC3CCCCC3)CC[C@H]2C)n1
Summary of the method: as §1

encorafenib = compound: COC(=O)N[C@@H](C)CNc1nccc(-c2cn(C(C)C)nc2-c2cc(Cl)cc(NS(C)(=O)=O)c2F)n1 [encorafenib]
Summary of the method: as §1

zotarolimus = compound: CO[C@H]1C[C@@H]2CC[C@@H](C)[C@@](O)(O2)C(=O)C(=O)N2CCCC[C@H]2C(=O)O[C@H]([C@H](C)C[C@@H]2CC[C@H](n3cnnn3)[C@H](OC)C2)CC(=O)[C@H](C)/C=C(\C)[C@@H](O)[C@@H](OC)C(=O)[C@H](C)C[C@H](C)/C=C/C=C/C=C/1C [zotarolimus]
Summary of the method: as §1

[5] = compound: COc1cc2nc(-c3cc(F)ccc3O)nc(N[C@@H]3CNC[C@H]3C(C)(C)O)c2cc1OC
Summary of the method: as §1

lapatinib = compound: CS(=O)(=O)CCNCc1ccc(-c2ccc3ncnc(Nc4ccc(OCc5cccc(F)c5)c(Cl)c4)c3c2)o1 [lapatinib]
Summary of the method: as §1

pictilisib = compound: CS(=O)(=O)N1CCN(Cc2cc3nc(-c4cccc5[nH]ncc45)nc(N4CCOCC4)c3s2)CC1 [pictilisib]
Summary of the method: as §1

sotrastaurin = compound: CN1CCN(c2nc(C3=C(c4c[nH]c5ccccc45)C(=O)NC3=O)c3ccccc3n2)CC1 [sotrastaurin]
Summary of the method: as §1

defactinib = compound: CNC(=O)c1ccc(Nc2ncc(C(F)(F)F)c(NCc3nccnc3N(C)S(C)(=O)=O)n2)cc1 [defactinib]
Summary of the method: as §1

[6] = compound: COC(=O)[C@H](CCSC)NC(=O)C1=C(C=C(C=C1)NC[C@H](CS)N)C2=CC=CC=C2
Summary of the method: as §1

filanesib = compound: CON(C)C(=O)N1N=C(c2cc(F)ccc2F)S[C@@]1(CCCN)c1ccccc1 [filanesib]
Summary of the method: as §1

Measured: log2 fold change

BRAF, A0A2R8Y8E0
inactive: Tubastatin A -0.084 | [1] 0.143 | [2] -0.008 | idasanutlin 0.221 | alisertib -0.054 | gefitinib -0.027 | [3] -0.326

AARSD1 (UniProt Q9BTE6)
UniProt Q9BTE6, sequence (Q9BTE6 whole entry, looked up): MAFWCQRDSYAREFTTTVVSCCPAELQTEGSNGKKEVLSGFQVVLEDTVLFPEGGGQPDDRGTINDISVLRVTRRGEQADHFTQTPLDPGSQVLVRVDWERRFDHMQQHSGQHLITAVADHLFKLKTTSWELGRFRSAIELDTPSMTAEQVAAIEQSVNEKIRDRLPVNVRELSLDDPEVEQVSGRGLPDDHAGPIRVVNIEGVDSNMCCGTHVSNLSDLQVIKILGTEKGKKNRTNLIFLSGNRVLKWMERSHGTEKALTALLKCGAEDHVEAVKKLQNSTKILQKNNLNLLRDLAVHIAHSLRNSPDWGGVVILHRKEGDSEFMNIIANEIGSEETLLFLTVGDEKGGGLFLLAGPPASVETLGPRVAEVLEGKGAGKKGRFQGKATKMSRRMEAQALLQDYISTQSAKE
inactive: saracatinib 0.008 | alvocidib -0.15 | [1] 0.08 | rucaparib 0.014 | [4] 0.165 | encorafenib -0.042 | [2] -0.659 | zotarolimus 0.055 | idasanutlin -0.071 | alisertib 0.08 | [5] 0.036 | gefitinib 0.157 | [3] -0.016 | lapatinib 0.069

BAP18 isoform 3 (UniProt Q8IXM2)
inactive: Tubastatin A 0.301 | [1] -0.129 | alisertib -0.033 | [3] 0.12 | pictilisib -0.093

BDH2 (UniProt Q9BUT1)
inactive: saracatinib -0.088 | sotrastaurin 0 | alvocidib -0.177 | [1] -0.061 | defactinib -0.021 | [4] 0.015 | [6] -0.039 | [2] 0.022 | filanesib -0.007 | zotarolimus 0.098 | idasanutlin -0.039 | alisertib 0.071 | [5] 0.065 | [3] -0.001 | lapatinib 0.012 | pictilisib 0.007

ACVR1 (UniProt Q04771)
UniProt Q04771, sequence (Q04771 whole entry, looked up): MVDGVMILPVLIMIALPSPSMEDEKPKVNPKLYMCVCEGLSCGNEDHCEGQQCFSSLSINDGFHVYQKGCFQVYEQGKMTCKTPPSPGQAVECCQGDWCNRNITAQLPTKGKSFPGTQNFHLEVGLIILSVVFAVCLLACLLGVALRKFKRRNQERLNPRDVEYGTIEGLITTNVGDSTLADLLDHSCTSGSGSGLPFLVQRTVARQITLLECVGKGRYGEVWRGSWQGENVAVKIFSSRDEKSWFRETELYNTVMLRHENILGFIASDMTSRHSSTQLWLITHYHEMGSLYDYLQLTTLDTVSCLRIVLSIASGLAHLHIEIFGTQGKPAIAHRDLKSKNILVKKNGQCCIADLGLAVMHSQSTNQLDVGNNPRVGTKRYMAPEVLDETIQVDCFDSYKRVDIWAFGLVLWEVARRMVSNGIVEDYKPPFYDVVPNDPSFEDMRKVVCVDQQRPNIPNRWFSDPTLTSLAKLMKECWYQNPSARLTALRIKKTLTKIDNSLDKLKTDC
inactive: sotrastaurin -0.081 | alvocidib 0.047 | Tubastatin A -0.042 | [1] 0 | defactinib -0.095 | rucaparib 0.029 | [4] -0.106 | encorafenib 0.122 | [6] -0.156 | filanesib -0.022 | zotarolimus -0.371 | idasanutlin -0.156 | alisertib -0.096 | [5] 0.133 | [3] -0.13 | lapatinib -0.004 | pictilisib 0.248

ALG14 (UniProt Q96F25)
inactive: saracatinib 0.049 | alvocidib -0.14 | Tubastatin A -0.027 | [1] -0.001 | defactinib 0.091 | rucaparib -0.173 | [4] -0.022 | encorafenib 0.028 | [6] -0.002 | [2] -0.2 | zotarolimus -0.109 | idasanutlin -0.091 | alisertib 0.112 | [5] -0.19 | gefitinib 0.074 | [3] 0.077 | lapatinib 0.168 | pictilisib -0.467

ANGEL1 (UniProt Q9UNK9)
inactive: Tubastatin A 0.089 | defactinib -0.076 | [6] 0.095 | [2] 0.024

ACOX3 (UniProt O15254)
UniProt O15254, sequence (O15254 whole entry, looked up): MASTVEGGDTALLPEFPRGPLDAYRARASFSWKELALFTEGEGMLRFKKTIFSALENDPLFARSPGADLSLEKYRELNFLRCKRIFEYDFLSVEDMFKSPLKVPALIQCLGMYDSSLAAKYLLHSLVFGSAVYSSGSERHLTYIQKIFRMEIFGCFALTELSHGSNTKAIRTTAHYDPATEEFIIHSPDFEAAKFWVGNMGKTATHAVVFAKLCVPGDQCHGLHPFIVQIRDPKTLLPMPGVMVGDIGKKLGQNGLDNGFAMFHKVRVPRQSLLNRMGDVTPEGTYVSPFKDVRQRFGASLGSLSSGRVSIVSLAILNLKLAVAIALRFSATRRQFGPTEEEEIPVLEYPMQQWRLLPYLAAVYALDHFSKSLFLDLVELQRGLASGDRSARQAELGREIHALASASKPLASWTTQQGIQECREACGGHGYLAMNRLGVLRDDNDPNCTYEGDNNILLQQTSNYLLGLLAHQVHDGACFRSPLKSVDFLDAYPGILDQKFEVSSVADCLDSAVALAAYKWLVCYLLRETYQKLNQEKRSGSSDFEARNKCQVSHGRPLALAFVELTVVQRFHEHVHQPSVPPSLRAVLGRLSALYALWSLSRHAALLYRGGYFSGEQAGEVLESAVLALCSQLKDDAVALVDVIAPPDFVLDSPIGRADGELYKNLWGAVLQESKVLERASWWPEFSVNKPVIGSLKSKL
active: Tubastatin A -0.465
inactive: sotrastaurin -0.039 | alvocidib -0.097 | [1] -0.034 | defactinib -0.063 | rucaparib -0.313 | encorafenib -0.036 | [6] 0.046 | [2] 0.138 | filanesib 0.042 | zotarolimus -0.037 | idasanutlin 0.074 | alisertib 0.555 | [5] -0.106 | gefitinib 0.116 | [3] 0.144 | lapatinib 0.41

ABCA4 (UniProt P78363)
UniProt P78363, sequence (P78363 whole entry, looked up): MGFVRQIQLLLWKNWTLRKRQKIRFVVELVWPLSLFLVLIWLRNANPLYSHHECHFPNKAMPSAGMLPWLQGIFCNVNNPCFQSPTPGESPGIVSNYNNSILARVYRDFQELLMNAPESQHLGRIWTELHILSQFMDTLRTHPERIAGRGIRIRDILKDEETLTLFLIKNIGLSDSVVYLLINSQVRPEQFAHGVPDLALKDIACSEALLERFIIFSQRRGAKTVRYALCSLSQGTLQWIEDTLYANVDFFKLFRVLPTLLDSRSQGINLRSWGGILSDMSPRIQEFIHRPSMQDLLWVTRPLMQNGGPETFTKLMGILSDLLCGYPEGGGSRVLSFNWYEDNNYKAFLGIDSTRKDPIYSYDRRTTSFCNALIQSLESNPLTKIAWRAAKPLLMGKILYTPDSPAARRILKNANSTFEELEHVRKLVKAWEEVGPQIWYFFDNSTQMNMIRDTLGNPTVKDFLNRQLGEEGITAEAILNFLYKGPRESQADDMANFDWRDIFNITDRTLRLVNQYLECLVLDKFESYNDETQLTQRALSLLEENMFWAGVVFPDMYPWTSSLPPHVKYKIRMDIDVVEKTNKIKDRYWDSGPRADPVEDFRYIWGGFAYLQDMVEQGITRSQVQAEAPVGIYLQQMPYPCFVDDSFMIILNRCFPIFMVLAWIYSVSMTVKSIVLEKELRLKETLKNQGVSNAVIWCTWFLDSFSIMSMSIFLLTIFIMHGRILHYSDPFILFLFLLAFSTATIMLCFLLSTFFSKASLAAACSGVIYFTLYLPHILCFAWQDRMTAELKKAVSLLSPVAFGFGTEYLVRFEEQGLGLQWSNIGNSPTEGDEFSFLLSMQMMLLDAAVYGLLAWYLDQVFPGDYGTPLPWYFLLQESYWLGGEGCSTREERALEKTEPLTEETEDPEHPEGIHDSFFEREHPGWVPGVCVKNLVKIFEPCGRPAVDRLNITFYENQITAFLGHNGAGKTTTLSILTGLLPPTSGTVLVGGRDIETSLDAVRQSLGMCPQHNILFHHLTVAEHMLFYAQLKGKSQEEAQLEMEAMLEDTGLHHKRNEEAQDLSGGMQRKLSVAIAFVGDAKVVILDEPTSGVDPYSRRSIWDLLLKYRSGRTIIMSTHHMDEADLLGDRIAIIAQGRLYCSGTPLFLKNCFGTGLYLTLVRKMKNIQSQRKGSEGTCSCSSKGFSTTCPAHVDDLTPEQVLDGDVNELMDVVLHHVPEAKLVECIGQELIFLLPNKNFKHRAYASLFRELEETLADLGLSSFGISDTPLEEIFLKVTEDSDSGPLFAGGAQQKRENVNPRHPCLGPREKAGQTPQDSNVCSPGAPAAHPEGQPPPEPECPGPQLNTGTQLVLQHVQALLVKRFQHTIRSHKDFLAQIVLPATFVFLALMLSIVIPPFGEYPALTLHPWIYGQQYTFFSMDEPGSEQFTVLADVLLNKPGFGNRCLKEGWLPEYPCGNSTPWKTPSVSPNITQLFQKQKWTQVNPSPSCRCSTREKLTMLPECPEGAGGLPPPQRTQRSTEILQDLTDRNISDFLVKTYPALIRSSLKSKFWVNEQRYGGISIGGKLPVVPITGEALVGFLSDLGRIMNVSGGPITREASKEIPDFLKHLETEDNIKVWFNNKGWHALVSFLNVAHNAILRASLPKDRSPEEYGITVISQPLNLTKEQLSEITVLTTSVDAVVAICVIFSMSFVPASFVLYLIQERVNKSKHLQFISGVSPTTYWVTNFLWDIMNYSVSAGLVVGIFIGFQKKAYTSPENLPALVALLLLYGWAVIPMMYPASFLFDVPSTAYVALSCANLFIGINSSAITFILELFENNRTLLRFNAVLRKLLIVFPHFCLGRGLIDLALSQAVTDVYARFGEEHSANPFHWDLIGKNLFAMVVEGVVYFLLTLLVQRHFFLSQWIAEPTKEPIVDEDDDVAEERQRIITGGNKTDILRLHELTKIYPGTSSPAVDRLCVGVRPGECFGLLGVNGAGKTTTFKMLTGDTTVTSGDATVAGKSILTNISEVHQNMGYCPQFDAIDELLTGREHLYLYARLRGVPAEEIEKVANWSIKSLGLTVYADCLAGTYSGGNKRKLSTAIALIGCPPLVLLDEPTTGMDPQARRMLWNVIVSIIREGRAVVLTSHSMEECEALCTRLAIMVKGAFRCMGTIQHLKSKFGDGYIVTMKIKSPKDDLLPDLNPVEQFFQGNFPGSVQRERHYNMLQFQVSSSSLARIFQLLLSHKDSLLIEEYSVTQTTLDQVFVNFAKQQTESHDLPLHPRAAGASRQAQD
inactive: sotrastaurin -0.249 | alvocidib 0.277 | Tubastatin A 0.246 | [1] -0.152 | rucaparib 0.006 | encorafenib 0.006 | [2] 0.394 | filanesib 0.076 | zotarolimus 0.031 | idasanutlin -0.02 | alisertib -0.071 | gefitinib 0.014 | [3] -0.007 | pictilisib 0.135

ADPRH (UniProt P54922)
inactive: sotrastaurin -0.067 | Tubastatin A 0.213 | [1] -0.011 | defactinib -0.076 | [6] 0.028 | [2] 0.098 | filanesib -0.088 | alisertib -0.099 | [5] 0.135 | gefitinib 0.013 | [3] -0.033 | lapatinib 0.05 | pictilisib -0.107

ARHGAP25 isoform 4 (UniProt P42331)
inactive: saracatinib 0.249 | alvocidib -0.128 | Tubastatin A 0.079 | [1] -0.023 | defactinib 0.02 | rucaparib 0.168 | [4] 0.131 | encorafenib 0.212 | [6] -0.212 | zotarolimus -0.077 | idasanutlin -0.123 | alisertib -0.068 | gefitinib 0.08 | [3] -0.11 | pictilisib 0.085

APOBEC3G (UniProt Q9HC16)
inactive: saracatinib 0.046 | sotrastaurin 0.023 | Tubastatin A -0.045 | [1] -0.093 | defactinib -0.097 | rucaparib 0.152 | [4] -0.121 | encorafenib -0.263 | [6] 0.038 | [2] -0.012 | filanesib 0.066 | idasanutlin 0.039 | alisertib -0.092 | [5] 0.047 | gefitinib -0.074 | [3] -0.053 | lapatinib 0.046

ADD2 isoform 9 (UniProt P35612)
inactive: sotrastaurin -0.122 | filanesib 0.043 | alisertib -0.072 | [5] -0.053 | [3] 0.282 | lapatinib 0.04

ACSL6 isoform 1 (UniProt Q9UKU0)
UniProt Q9UKU0, sequence (Q9UKU0 whole entry, looked up): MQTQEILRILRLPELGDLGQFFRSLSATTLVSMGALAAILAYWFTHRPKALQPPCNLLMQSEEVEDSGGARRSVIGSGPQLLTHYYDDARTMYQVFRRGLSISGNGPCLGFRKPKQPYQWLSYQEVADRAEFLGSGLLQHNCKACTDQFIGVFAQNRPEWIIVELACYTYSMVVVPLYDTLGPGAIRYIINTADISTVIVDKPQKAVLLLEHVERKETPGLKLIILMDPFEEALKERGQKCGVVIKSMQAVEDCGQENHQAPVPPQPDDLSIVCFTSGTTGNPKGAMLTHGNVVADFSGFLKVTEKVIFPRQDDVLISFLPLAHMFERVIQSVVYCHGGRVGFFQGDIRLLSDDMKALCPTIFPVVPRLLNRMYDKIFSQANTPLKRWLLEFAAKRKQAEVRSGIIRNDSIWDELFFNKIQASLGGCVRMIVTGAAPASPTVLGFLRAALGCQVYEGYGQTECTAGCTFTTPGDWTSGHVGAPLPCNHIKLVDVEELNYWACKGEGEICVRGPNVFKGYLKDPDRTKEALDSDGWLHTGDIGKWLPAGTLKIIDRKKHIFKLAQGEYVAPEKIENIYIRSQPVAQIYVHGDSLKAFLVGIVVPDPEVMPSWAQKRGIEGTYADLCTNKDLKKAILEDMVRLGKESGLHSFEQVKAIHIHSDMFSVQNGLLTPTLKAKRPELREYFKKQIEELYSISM
inactive: saracatinib -0.041 | sotrastaurin 0.177 | Tubastatin A -0.076 | [1] -0.048 | defactinib 0.155 | [4] -0.007 | [6] 0.021 | filanesib -0.054 | alisertib -0.013 | gefitinib 0.103 | [3] 0.123 | pictilisib 0.051

ACTBL2 (UniProt Q562R1)
inactive: saracatinib -0.054 | sotrastaurin 0.179 | [1] 0.158 | defactinib 0.432 | rucaparib -0.711 | [4] 0.035 | encorafenib 0.239 | [6] 0.15 | filanesib 0.171 | idasanutlin 0.533 | alisertib 0.521 | [5] -0.085 | gefitinib 0.348 | [3] -0.105 | lapatinib -0.079 | pictilisib -0.541

ARFIP1 isoform 2 (UniProt P53367)
UniProt P53367, sequence (P53367 whole entry, looked up): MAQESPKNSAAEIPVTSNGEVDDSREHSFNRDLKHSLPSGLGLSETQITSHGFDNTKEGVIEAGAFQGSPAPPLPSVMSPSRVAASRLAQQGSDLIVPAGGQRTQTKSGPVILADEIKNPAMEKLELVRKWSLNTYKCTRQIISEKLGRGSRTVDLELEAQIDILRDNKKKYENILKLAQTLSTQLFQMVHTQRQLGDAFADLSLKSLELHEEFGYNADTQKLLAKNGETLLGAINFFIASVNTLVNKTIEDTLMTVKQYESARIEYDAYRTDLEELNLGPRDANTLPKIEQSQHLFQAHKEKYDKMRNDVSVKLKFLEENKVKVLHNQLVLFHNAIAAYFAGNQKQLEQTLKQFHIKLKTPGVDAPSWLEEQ
inactive: saracatinib 0.026 | sotrastaurin -0.041 | [1] -0.268 | [4] 0.279 | [2] -0.225 | filanesib -0.082 | alisertib -0.17 | [5] -0.013 | gefitinib -0.067 | [3] -0.068 | lapatinib 0.05 | pictilisib -0.154

ADD1 isoform 4 (UniProt P35611)
inactive: alvocidib 0.087 | [2] -0.054 | zotarolimus -0.065 | pictilisib -0.068

BRMS1 (UniProt Q9HCU9)
inactive: saracatinib -0.185 | Tubastatin A 0.001 | rucaparib -0.017 | [4] 0.007 | encorafenib 0.106 | idasanutlin 0.066 | alisertib -0.074 | [3] 0.007 | pictilisib 0.042

BSCL2 isoform 4 (UniProt Q96G97)
inactive: saracatinib -0.019 | alvocidib -0.164 | Tubastatin A 0.03 | [1] -0.025 | defactinib -0.113 | [4] -0.122 | [6] -0.071 | zotarolimus 0.076 | idasanutlin -0.132 | alisertib -0.037 | [5] -0.248 | gefitinib 0.021 | [3] 0.069 | lapatinib 0.048 | pictilisib 0.126

ABHD11 (UniProt Q8NFV4)
inactive: saracatinib -0.022 | alvocidib -0.066 | Tubastatin A 0.096 | [1] 0.05 | defactinib -0.114 | rucaparib 0.02 | [4] -0.102 | encorafenib 0.004 | [6] -0.095 | [2] -0.076 | zotarolimus 0.049 | idasanutlin -0.058 | alisertib -0.002 | [5] 0.061 | gefitinib -0.013 | [3] 0.076 | lapatinib -0.037 | pictilisib 0.024

ALDH2 isoform 2 (UniProt P05091)
inactive: sotrastaurin 0.161 | Tubastatin A 0.005 | defactinib 0.06 | rucaparib -0.255 | encorafenib 0.097 | [6] -0.003 | filanesib 0.013 | idasanutlin 0 | [5] 0.166 | lapatinib -0.266 | pictilisib -0.035

ARMC8 isoform 6 (UniProt Q8IUR7)
inactive: [1] -0.088 | defactinib -0.114 | [6] 0.108 | idasanutlin 0.072 | gefitinib 0.072

ATXN3 isoform 1 (UniProt P54252)
inactive: alvocidib -0.109 | Tubastatin A 0.138 | [1] -0.03 | defactinib -0.119 | rucaparib -0.015 | encorafenib 0.085 | [6] 0.018 | [2] 0.023 | zotarolimus -0.051 | idasanutlin -0.114 | alisertib -0.004 | [5] 0.106 | gefitinib -0.192 | [3] 0.297 | lapatinib -0.031 | pictilisib -0.036

Reference: the supplement of paper PMC10849652
